About 18,000 (9%) of roughly 200,000 compounds were called active. For the sample, actives were picked, then their nearest neighbours and some compounds at random. Unmarked numbers belong to inactive results. Rule as the data show it: active = inhibition above about 50%; inactive = the rest. Where a SMILES comes first, the peptide text is derived from it. [ ]: non-standard residue; d: D form. ξ: configuration not given here. ξM = CSCCC(N)C(=O)O
Assay: Leishmania major promastigote growth inhibition, primary screen (AID 1063);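 also: promastigotes grown with compound for 44 hours at 28 °C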
Settings: Leishmania major promastigotes, resazurin fluorescence viability; at 10 µM; active compounds read high

Row | Structure (SMILES) | inhibition
1 | CCC(C)NC(=O)c1ccc(N2CCC3(CC2)OCCO3)c([N+](=O)[O-])c1 (stereo not given) | -0.6%
2 | Fc1ccccc1Cc1ccc(Cl)nn1 | -4.31%
3 | O=C(CSc1ccc([N+](=O)[O-])cn1)Nc1ccc(N2CCOCC2)cc1 | -2.33%
4 | CN1CCN(c2ccc(NC(=O)c3ccc4c(c3)OCCO4)cc2Cl)CC1 | 5.5%
5 | CCOC(=O)C1(CCOc2ccccc2)CCN(C(=O)c2cncs2)CC1 | 6.07%
6 | COc1ccc(OCC(O)CNC(=O)Nc2ccc(Cl)cc2)cc1 (stereo not given) | -4.73%
7 | Cc1ccc(N(Cc2cc3ccccc3[nH]c2=O)C(=O)c2cccs2)cc1 | 75.4% (active)
8 | Cc1ccccc1CC1(CO)CCCN(Cc2ccc3c(c2)OCCO3)C1 (stereo not given) | 70.2% (active)
9 | C/C(=N\NC(=O)COc1c(C)cccc1C)c1cccs1 | 2.87%
10 | CC(C)C(=O)Nc1ccc(C(=O)NNC(=O)c2cccs2)cc1 | 66.2% (active)
11 | Cn1c(CCC(=O)OCC(=O)NCc2ccccc2Cl)nc(=O)c2ccccc21 | -0.71%
12 | COCC1CCCN(Cc2nc(-c3ccc4c(c3)OCO4)no2)C1 (stereo not given) | 0.34%
13 | Cc1cc(NC(=O)/C=C/C(=O)N(CC(=O)NC2CCCC2)c2ccc(F)cc2)no1 | 5.25%
14 | Cc1cc(C)n2nc(C(=O)N(C)C(c3ccccc3)c3ccccc3)nc2n1 | 0.1%
15 | COc1cccc(-c2ccc(SCC(=O)N3CCN(c4ccccc4)CC3)nn2)c1 | 4.58%
16 | CC(=O)c1sc(NC(=O)C2=NN(c3ccccc3)C(=O)CC2)nc1C | 2.95%
17 | Cc1cccc(N2CCC(NCc3c(C(=O)N4CCCCC4)nc4c(C)cccn34)CC2)c1 | 17.5%
18 | Cc1cc([N+](=O)[O-])ccc1NCc1cccc([N+](=O)[O-])c1 | -1.47%
19 | COc1ccccc1OCCNC(=O)c1cc([N+](=O)[O-])cc([N+](=O)[O-])c1 | 93.5% (active)
20 | CCOC(=O)c1csc(NC(=O)c2ccc(S(=O)(=O)N3CCCC3)cc2)n1 | 0.83%

Row | Structure (SMILES) | inhibition
21 | COCCNc1nc2nonc2nc1N(C)Cc1ccc(C)cc1 | 2.88%
22 | Cc1ccc(Oc2cnn(-c3ccccc3)c(=O)c2Br)cc1 | 46.6%
23 | CCC1SC(CC)C(=O)N(CC(=O)NC2CCCCC2)C1=O (stereo not given) | -5.41%
24 | Cn1ncc(N2CCN(S(=O)(=O)c3ccc(Br)cc3)CC2)c(Cl)c1=O | 39.2%
25 | COc1ccc(CCN(C(=O)COc2ccccc2)c2nc(-c3ccccc3)cs2)cc1OC | 52.1% (active)
26 | C=CCN(CC=C)CCOc1ccccc1[N+](=O)[O-] | 12.2%
27 | c1ccc(CCn2nnnc2CN2CCN(C3CCCC3)CC2)cc1 | 85.5% (active)
28 | COC(C(=O)NCc1ccccc1C)c1ccccc1 (stereo not given) | -3.9%
29 | CCOC(=O)Cc1csc(SCC(=O)NC(C)C23CC4CC(CC(C4)C2)C3)n1 (stereo not given) | 98.6% (active)
30 | Fc1ccc(CNCc2ccc(Br)cc2)cc1 | 84.8% (active)
31 | CCOC(=O)Nc1ccc(NC(=O)OCC)cc1 | -2.26%
32 | Cc1cc2cc3c(cc2nc1SCC(=O)Nc1c(C)cccc1C)CCC3 | 78.9% (active)
33 | O=[N+]([O-])c1cccc(-c2nnc3c4ccccc4c4ccccc4n23)c1 | 22%
34 | Cn1c(=N)n(CC(O)c2ccccc2)c2ccccc21 (stereo not given) | 3.48%
35 | COC(=O)CNC(=O)C(CCSC)NC(C)=O (stereo not given) (Ac-[ξM]-Gly-OMe) | -3.76%
36 | COC(C(=O)Nc1ccc(S(=O)(=O)Nc2ccc(C)c(C)c2)cc1)c1ccccc1 (stereo not given) | 56.7% (active)
37 | Cc1cc(C(=O)NNC(=O)c2cccc(S(=O)(=O)N3CCOCC3)c2)c2ccccc2n1 | -9.98%
38 | CC(C)(C)N(CC#CCC(O)(c1ccccc1)C1CCCC1)CCO (stereo not given) | 3.46%
39 | Cc1cccc2cc(CN(C(=O)c3cccs3)c3ccccc3)c(=O)[nH]c12 | -3.04%
40 | COc1ccc(C(=O)Nc2sc(C)c(C)c2CN2CCOCC2)cc1 | -3.61%

Row | Structure (SMILES) | inhibition
41 | Cc1ccc(-c2nc3c(cnn3-c3ccccc3)c(=O)o2)cc1 | -4.66%
42 | Cc1ccc(NC(=O)Nc2ccc3oc(C)nc3c2)cc1 | 2.15%
43 | O=[N+]([O-])c1ccccc1N/N=C1\CCc2ccccc21 | -1.95%
44 | O=C(CN1CCN(c2ccc(F)cc2)CC1)Nc1cccc(C(F)(F)F)c1 | -7.62%
45 | Cc1[nH]nc(SCC(=O)NCC(C)C)c1[N+](=O)[O-] | -6.19%
46 | CCN(CC)CCOc1ccc2c(c1)C(=NNC(=O)c1ccccn1)c1cc(OCCN(CC)CC)ccc1-2 | 101% (active)
47 | NS(=O)(=O)c1cccc(NC(=O)CN2CCCc3ccccc32)c1 | -1.56%
48 | S=C(Nc1ccc(Br)cc1Cl)N1CCC2(CC1)OCCO2 | -4.82%
49 | CC(CC(=O)Nc1ccccc1)n1ccnc1 (stereo not given) | -7.2%
50 | C=CCOC(=O)C1=C(C)N=C2SCCC(=O)N2C1/C=C/c1ccccc1OC (stereo not given) | 7.43%
51 | CS(=O)(=O)N1CCC(C(=O)N2CCN(c3ccccc3)CC2)CC1 | -3.18%
52 | CC(CN1CCCCC1)OC(=O)c1ccccc1Cl (stereo not given) | -4.92%
53 | CS(=O)(=O)N(CC(=O)N1CCN(Cc2ccccc2)CC1)c1ccc2c(c1)OCCO2 | -0.45%
54 | COCC(C)NC(=O)CSc1nc2nn(-c3ccccc3)c(=O)c-2c2n1CCCCC2 (stereo not given) | 34.5%
55 | CC(C)(C)NC(=O)c1cccc(NC(=O)Cc2ccc(Br)cc2)c1 | 94.5% (active)
56 | CN(c1ccccc1)S(=O)(=O)c1ccc(Cl)c(C(=O)OCC(N)=O)c1 | -0.01%
57 | COc1ccc(/C=C2\SC(=S)N(CC(=O)NNC(=O)c3ccncc3)C2=O)cc1 | -5.15%
58 | COc1ccc(C(=O)C2CCCN(C(=O)c3cc4nc(C)cc(C)n4n3)C2)cc1F (stereo not given) | 57.3% (active)
59 | CCCC(O)(c1ccc(OC)cc1)C(CN(C)C)c1ccccc1 (stereo not given) | -1.91%
60 | CC(C)(C)c1nc(NCC2CCCO2)c2nnn(Cc3ccccc3)c2n1 (stereo not given) | 2.46%
